Assay [1] is described as follows: optical density shifts of acrAB sulA E. coli – strain DRC41, OD650, 48 h, E. coli filamentation inducer project, primary screen (AID 1152).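 Further: E. coli MC1000 strain DRC41 lacking acrAB efflux pump and sulA.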 Conditions: higher = more signal, called active from +8 up or from −8 down.
A short description of assay [2]: probe aLefty1 binding on compound microarray – biochemical, small-molecule microarray, 635/667 nm fluorescence, primary screen (AID 1153).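 Further: score merges spot fluorescence with signal-to-noise ratio from the scanned slide images.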 Conditions: higher = more signal.
Assay [3] can be described thus: plasmodial surface anion channel blockers, osmotic lysis – cell-based, P. falciparum Indochina, OD700, 1 h, primary screen (AID 1154). Conditions: P. falciparum Indochina infected RBC osmotic lysis, higher = more signal, called active from +8 up or from −8 down.
Assay [4] is described as follows: plasmodial surface anion channel blockers, osmotic lysis – cell-based, P. falciparum Indochina, OD700, 2 h, primary screen (AID 1155).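 Further: lysis reports solute entry through the parasite surface anion channel PSAC.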 Conditions: P. falciparum Indochina infected erythrocytes, higher = more signal, called active from +8 up or from −8 down.
Assay [5] can be described thus: changes in parasitized red cell lysis, either direction – P. falciparum Indochina, OD700, 3 h, PSAC antagonist project, primary screen (AID 1156). Conditions: P. falciparum-infected erythrocytes, osmotic lysis, higher = more signal, called active from +8 up or from −8 down.
The nature of assay [6]: plasmodial surface anion channel blockers, osmotic lysis – cell-based, P. falciparum Indochina, OD700, 18 h, primary screen (AID 1157). Conditions: P. falciparum Indochina infected erythrocytes, osmotic lysis OD700, 18 h; higher = more signal, called active from +8 up or from −8 down.
A short description of assay [7]: S6 kinase pathway phospho-S6 level changes – cell-based, A549, cytoblot, luminescence, serum-stimulated, primary screen (AID 1158).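 Further: serum-stimulated A549 lung adenocarcinoma cells; signal is phosphorylated S6 detected by cytoblot immunostaining with HRP secondary.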 Conditions: 5 h, higher = more signal.
Assay [8] deals with NADPH oxidase 2 (Homo sapiens) (UniProt P04839). Nature of the assay: compounds shifting NOX2 Amplex Red fluorescence – cell-based, HEK293-NOX2, PMA-stimulated, NOX inhibitor project, primary screen (AID 1159). Further: test concentration not given here. Conditions: 45 min, higher = more signal, called active from +8 up or from −8 down.
Assay [9] addresses NADPH oxidase 4 (Homo sapiens) (UniProt Q9NPH5). Nature of the assay: compounds shifting NOX4 Amplex Red fluorescence – cell-based, HEK293-NOX4, tetracycline-induced, NOX inhibitor project, primary screen (AID 1160). Conditions: HEK293-NOX4, Amplex Red H2O2 fluorescence, 45 min; higher = more signal, called active from +8 up or from −8 down.
Assay [10] addresses NADPH oxidase 5 (Homo sapiens) (UniProt Q96PH1). Description: compounds shifting NOX5 Amplex Red fluorescence – cell-based, HEK293-NOX5, NOX inhibitor project, primary screen (AID 1161). Conditions: HEK293-NOX5, ionomycin, 45 min, higher = more signal.
Assay [11] in a line: compound effects on lung adenocarcinoma cell viability – A549, calcein-AM fluorescence, 48 h, basal, profiling panel (AID 1162). Further: test concentration not given here. Conditions: higher = more signal.
Assay [12] is described as follows: compound effects on differentiated 3T3-L1 adipocyte viability – cell-based, 3T3-L1 adipocytes, calcein-AM fluorescence, 48 h, basal, profiling panel (AID 1163). Further: test concentration not given here. Conditions: 3T3-L1 adipocytes viability, higher = more signal.
Assay [13] is described as follows: compound effects on hepatocellular carcinoma cell viability – HepG2, calcein-AM fluorescence, 48 h, basal, profiling panel (AID 1164). Further: test concentration not given here. Conditions: higher = more signal.
Assay [14] in a line: compound effects on multiple myeloma cell viability – MM1S, calcein-AM fluorescence, 48 h, basal, profiling panel (AID 1165). Further: test concentration not given here. Conditions: higher = more signal.
Assay [15] is described as follows: calcein-AM signal in unstimulated myeloma cells – cell-based, calcein-AM fluorescence, 48 h, PK04 Diversity Set, profiling panel (AID 1166).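 Further: cells grown under basal conditions without added stimulus; test concentration not given here.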 Conditions: RPMI8226 myeloma viability, higher = more signal.
The nature of assay [16]: JC-1 mitochondrial signal, unstimulated HepG2 cells – cell-based, JC-1 fluorescence, 24 h, 100 nL compound, profiling panel (AID 1167). Further: test concentration not given here. Conditions: HepG2 mitochondrial potential, higher = more signal.
Assay [17] can be described thus: JC-1 mitochondrial signal, unstimulated adipocytes – cell-based, JC-1 fluorescence, 3T3-L1 adipocytes, 24 h, 100 nL compound, profiling panel (AID 1168). Further: test concentration not given here. Conditions: JC-1 mitochondrial fluorescence, higher = more signal, called active from +8 up or from −8 down.
Assay [18] is described as follows: JC-1 mitochondrial signal, unstimulated myeloma cells – cell-based, JC-1 fluorescence, RPMI8226, 24 h, 100 nL compound, profiling panel (AID 1169). Further: test concentration not given here. Conditions: JC-1 mitochondrial potential fluorescence, higher = more signal.
Assay [19] can be described thus: JC-1 mitochondrial signal, unstimulated MM1S myeloma – cell-based, JC-1 fluorescence, 24 h, 100 nL compound, profiling panel (AID 1170). Further: test concentration not given here. Conditions: MM1S mitochondrial potential, higher = more signal.
Assay [20] in a line: resazurin metabolic signal in A549 cells – cell-based, resazurin fluorescence, 24 h, PK04 Diversity Set, profiling panel (AID 1171). Further: test concentration not given here. Conditions: A549 viability, higher = more signal, called active from +8 up or from −8 down.

Where “and” joins values, the source holds several entries; their conditions need not be identical. Equal values may be shown once. Calls of active or inactive are those of the source.

Chain of NADPH oxidase 4 (Homo sapiens) (Q9NPH5 whole entry, looked up): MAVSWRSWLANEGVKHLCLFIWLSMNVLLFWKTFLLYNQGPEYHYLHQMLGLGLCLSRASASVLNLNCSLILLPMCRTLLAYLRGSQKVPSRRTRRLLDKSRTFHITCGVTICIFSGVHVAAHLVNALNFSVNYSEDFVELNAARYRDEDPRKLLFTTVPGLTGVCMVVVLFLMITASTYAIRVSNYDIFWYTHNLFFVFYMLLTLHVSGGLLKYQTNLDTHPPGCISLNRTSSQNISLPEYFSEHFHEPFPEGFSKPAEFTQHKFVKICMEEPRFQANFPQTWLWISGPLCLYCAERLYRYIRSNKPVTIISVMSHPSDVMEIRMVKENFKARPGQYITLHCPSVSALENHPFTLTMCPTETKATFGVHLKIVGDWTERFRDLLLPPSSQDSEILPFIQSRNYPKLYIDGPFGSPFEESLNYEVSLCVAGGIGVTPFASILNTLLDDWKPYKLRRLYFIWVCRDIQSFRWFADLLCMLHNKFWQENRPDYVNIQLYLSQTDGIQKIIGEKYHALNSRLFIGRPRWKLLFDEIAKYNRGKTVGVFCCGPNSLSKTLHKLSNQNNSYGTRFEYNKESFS
Chain of NADPH oxidase 2 (Homo sapiens) (P04839 whole entry, looked up): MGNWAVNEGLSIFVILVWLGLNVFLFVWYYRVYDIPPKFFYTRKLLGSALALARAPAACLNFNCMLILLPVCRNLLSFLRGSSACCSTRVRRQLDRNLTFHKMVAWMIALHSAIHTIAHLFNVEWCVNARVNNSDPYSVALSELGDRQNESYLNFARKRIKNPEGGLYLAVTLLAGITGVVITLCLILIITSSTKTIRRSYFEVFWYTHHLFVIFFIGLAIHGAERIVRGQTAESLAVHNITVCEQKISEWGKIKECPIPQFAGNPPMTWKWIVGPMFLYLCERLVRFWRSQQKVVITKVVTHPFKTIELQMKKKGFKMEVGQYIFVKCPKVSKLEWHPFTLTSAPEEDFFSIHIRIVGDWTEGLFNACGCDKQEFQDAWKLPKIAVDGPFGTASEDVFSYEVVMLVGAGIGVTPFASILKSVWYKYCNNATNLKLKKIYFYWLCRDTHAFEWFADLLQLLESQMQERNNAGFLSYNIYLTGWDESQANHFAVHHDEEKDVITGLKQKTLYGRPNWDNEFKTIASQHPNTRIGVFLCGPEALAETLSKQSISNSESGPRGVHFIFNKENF
Chain of NADPH oxidase 5 (Homo sapiens) (Q96PH1 whole entry, looked up): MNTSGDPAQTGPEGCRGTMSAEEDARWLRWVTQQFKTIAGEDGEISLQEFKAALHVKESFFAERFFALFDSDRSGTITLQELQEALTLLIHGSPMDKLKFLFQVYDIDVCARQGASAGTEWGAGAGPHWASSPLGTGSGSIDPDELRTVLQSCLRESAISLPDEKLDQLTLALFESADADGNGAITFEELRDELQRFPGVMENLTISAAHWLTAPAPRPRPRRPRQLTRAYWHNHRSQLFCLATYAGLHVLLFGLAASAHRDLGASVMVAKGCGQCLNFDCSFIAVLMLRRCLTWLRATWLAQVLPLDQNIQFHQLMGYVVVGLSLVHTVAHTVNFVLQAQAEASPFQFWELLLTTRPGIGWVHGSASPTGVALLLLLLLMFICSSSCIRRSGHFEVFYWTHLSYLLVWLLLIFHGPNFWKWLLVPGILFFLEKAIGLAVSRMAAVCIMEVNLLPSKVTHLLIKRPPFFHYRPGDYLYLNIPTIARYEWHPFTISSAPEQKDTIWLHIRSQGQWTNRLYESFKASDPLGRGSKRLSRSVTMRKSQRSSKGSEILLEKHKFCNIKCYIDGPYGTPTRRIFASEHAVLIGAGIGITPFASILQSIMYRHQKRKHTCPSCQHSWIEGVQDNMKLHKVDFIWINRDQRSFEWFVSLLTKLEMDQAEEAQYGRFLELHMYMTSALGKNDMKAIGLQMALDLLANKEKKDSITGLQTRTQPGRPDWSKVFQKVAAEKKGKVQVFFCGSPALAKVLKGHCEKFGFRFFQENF

On to `C=CCN(C(=O)C1N(c2ccc(CCO)cc2)C(=O)C2C(C(=O)O)C3C=CC21O3)c1ccc(OC)cc1` (stereo not given), for which the z-score is -0.0883 (inactive) and 1.76 (inactive) in assay [1]; 2.34 (inactive) and 0.289 (inactive) in assay [3]; 0.752 (inactive) and -0.136 (inactive) in assay [4]; -0.0787 (inactive) and -0.0798 (inactive) in assay [5]; 0.258 (inactive) and 0.284 (inactive) in assay [6]; 0.0631 and 2.4 in assay [7]. Moreover, the z-score is 1.27 (inactive) and -0.00582 (inactive) in assay [8]; -1.05 (inactive) and -0.234 (inactive) in [9]; 2.64 and -0.701 in assay [10]; 0.414 and -0.783 in assay [11]; 0.432 and 0.014 in assay [12]; -0.535 and -0.905 in assay [13]. The z-score in assay [14] was 1.02 and 1.1; in assay [15], -0.0159 and 0.492; in [16], -0.19 and -0.0346; in assay [17] it was -0.246 (inactive) and -0.356 (inactive); in assay [18] it was -0.0146 and 0.609; in [19] it was -0.358 and 0.691. The z-score in [20] was -1.23 (inactive) and 0.468 (inactive). For the same compound, the composite z-score in assay [2] is -0.147 and -0.216.

In the case of `COC(=O)C1=C(C)N(Cc2ccccc2)C2=C3C(=O)N(C)C(=O)[C@@H]3[C@@](O)(C(=O)OC)C(=O)N2[C@@H]1c1ccccc1`, the z-score is 0.71 (inactive) and -0.313 (inactive) in [1]; -0.188 (inactive) and -1.06 (inactive) in assay [3]; -0.215 (inactive) and -1.49 (inactive) in assay [4]; -0.745 (inactive) and -0.379 (inactive) in assay [5]; -0.339 (inactive) and -1.77 (inactive) in assay [6]; -0.137 and 1.48 in [7]. Also, the z-score was 1.13 (inactive) and -0.926 (inactive) in [8]; 0.507 (inactive) and 0.254 (inactive) in [9]; -0.0308 and 0.418 in assay [10]; 0.77 and 0.914 in assay [11]; -0.159 and 0.143 in assay [12]; 0.215 and 1.05 in assay [13]. Moreover, the z-score is -0.607 and -0.213 in assay [14]; 0.0606 and 0.359 in assay [15]; 0.981 and 0.11 in assay [16]; -0.531 (inactive) and 0.96 (inactive) in assay [17]; 0.134 and -0.542 in [18]; 0.739 and 0.467 in assay [19]. For the same compound, in [20], the z-score was 1.18 (inactive) and -1.08 (inactive). The composite z-score in assay [2] is 0.0341 and 0.0278.

On to `CC(C)=NOC[C@@H](O)COCc1ccco1`, for which the z-score in assay [1] is 0.534 (inactive); in assay [3] it was 0.159 (inactive); in [4] it was 0.365 (inactive); in [5] it was -0.0924 (inactive); in assay [6] it was 0.0967 (inactive); in assay [7], 0.566. Besides, the z-score in assay [8] was 0.0371 (inactive); in assay [9], 0.0915 (inactive); in [10] it was 0.125; in [11], 0.991; in assay [12], -0.611; in [13], 0.828. Moreover, the z-score was 0.191 in [14]; 0.313 in assay [15]; -0.0938 in assay [16]; 0.121 (inactive) in [17]; 0.602 in assay [18]; -0.391 in [19]. Moreover, the z-score in assay [20] is -0.736 (inactive). The composite z-score in assay [2] came to 0.843.

As to `C=C[C@H](OC)[C@@H](O)c1ccc(OCCO)cc1`, the z-score in [1] was -0.389 (inactive) and 0.805 (inactive); in [3], 0.749 (inactive) and 0.142 (inactive); in [4] it was 0.305 (inactive) and 0.0012 (inactive); in assay [5], -0.442 (inactive) and -0.321 (inactive); in assay [6] it was 0.0568 (inactive) and 0.352 (inactive); in assay [7], 0.136 and 0.135. Besides, the z-score in [8] was 0.844 (inactive) and -0.354 (inactive); in assay [9], -1.32 (inactive) and -0.339 (inactive); in [10] it was -0.372 and 0.317; in assay [11], -0.057 and 1.18; in assay [12], -0.367 and 0.0113; in assay [13], -0.485 and 0.98. For the same compound, the z-score in [14] was -0.457 and 1.61; in [15] it was -0.179 and 0.542; in assay [16], -0.899 and 1.11; in [17], -0.433 (inactive) and -0.178 (inactive); in assay [18], -0.0855 and -0.21; in [19], 0.412 and 1.06. Besides, the z-score in assay [20] was -0.555 (inactive) and -0.0644 (inactive). Moreover, in assay [2], the composite z-score is -0.328 and -0.147.

For `C=CCN(Cc1ccccc1)C(=O)C(c1cccs1)N(C(=O)/C=C\C(=O)O)c1c(Cl)cccc1CO` (stereo not given), the z-score in assay [1] is -0.608 (inactive) and -0.244 (inactive); in assay [3], -0.152 (inactive) and -0.0214 (inactive); in assay [4], 0.0805 (inactive) and 0.266 (inactive); in assay [5] it was 0.617 (inactive) and -0.39 (inactive); in [6], 0.306 (inactive) and 0.109 (inactive); in assay [7], 0.0278 and -0.193. Moreover, the z-score in assay [8] is -0.0842 (inactive) and 0.208 (inactive); in assay [9], -0.662 (inactive) and -0.417 (inactive); in assay [10], 0.0528 and 0.284; in assay [11], -0.159 and -0.34; in [12], 0.036 and -0.0047; in assay [13] it was -0.876 and -0.217. Besides, the z-score in assay [14] is 1.21 and 1.6; in assay [15] it was 1 and -0.538; in assay [16], -0.267 and -0.148; in assay [17], 0.426 (inactive) and 0.223 (inactive); in assay [18] it was -0.917 and 0.247; in assay [19] it was -0.871 and -0.502. The z-score in assay [20] was 0.351 (inactive) and -0.519 (inactive). Moreover, the composite z-score in assay [2] is -0.855 and -0.191.

For `COC(=O)C1=C(C)N(Cc2ccccc2)[C@]23O[C@](C(=O)OC)(C(=O)N2[C@@H]1c1ccccc1)[C@@H](C(=O)OC)[C@H]3C(=O)OC`, the z-score in assay [1] was 0.514 (inactive) and 0.184 (inactive); in assay [3], 0.295 (inactive) and 0.114 (inactive); in assay [4] it was 0.185 (inactive) and 0.319 (inactive); in assay [5], 0.285 (inactive) and -0.414 (inactive); in [6] it was -0.022 (inactive) and 0.17 (inactive); in assay [7], -0.046 and 0.635. Besides, the z-score was 1.8 (inactive) and -0.506 (inactive) in [8]; -1.42 (inactive) and -0.0445 (inactive) in assay [9]; 0.371 and 0.422 in assay [10]; 1.59 and 1.67 in assay [11]; -0.0502 and -0.386 in [12]; 0.209 and 1.32 in assay [13]. Moreover, the z-score was 0.185 and 0.568 in assay [14]; 0.248 and 0.636 in [15]; 0.345 and 0.106 in [16]; 0.225 (inactive) and 1.49 (inactive) in [17]; -0.866 and 0.532 in assay [18]; -0.142 and -0.237 in assay [19]. Besides, in assay [20], the z-score is 0.415 (inactive) and -0.804 (inactive). For the same compound, in assay [2], the composite z-score was -0.282 and -0.0011.

Regarding `CON(C)C(=O)c1nnc2c3ccccc3n(S(=O)(=O)c3ccc(C)cc3)c2n1`, the z-score in [1] was -0.162 (inactive) and 0.162 (inactive); in [3] it was 1.21 (inactive) and 2.08 (inactive); in assay [4], 0.0579 (inactive) and 0.454 (inactive); in assay [5], -0.212 (inactive) and 0.184 (inactive); in [6], -0.096 (inactive) and 0.149 (inactive); in assay [7], -0.375 and 0.313. The z-score in assay [8] was 0.442 (inactive) and -1.24 (inactive); in assay [9], 0.882 (inactive) and 0.0607 (inactive); in [10], 0.436 and 0.278; in assay [11], 0.318 and 1.25; in [12] it was 0.495 and -0.447; in assay [13], -1.33 and -0.298. The z-score in assay [14] was 0.14 and 0.0315; in [15], 0.496 and -0.588; in [16], -1.61 and -1.52; in assay [17], -0.301 (inactive) and -0.0202 (inactive); in [18], 0.218 and 0.4; in assay [19], -0.436 and -0.72. Besides, the z-score in assay [20] is 0.617 (inactive) and -0.146 (inactive). In [2], the composite z-score is -0.262 and -0.368.

Source of the values: PubChem BioAssay.
